Drawing on PubChem BioAssay (EPA / NIEHS), this text covers outcome and AC50 for seven molecules.

The nature of experiment [1]: ATG_GRE_CIS: Attagene CIS-FACTORIAL HepG2 Assay for human Glucocorticoid Response Elements (GRE) (AID 2282947). As to conditions: HepG2 GRE cis-reporter, Attagene multiplex mRNA; actives raise or lower the signal. In short, it runs like this: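 Fluorescence intensity of reporter-specific cDNA fragments, separated by capillary electrophoresis, provides the signal. Constructs carry cis-regulating promoters in transiently transfected HepG2 liver cells; 24 h incubation; fitting is bidirectional against DMSO.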

Experiment [2] can be described thus: ATG_ISRE_CIS: Attagene CIS-FACTORIAL HepG2 Assay for human Interferon Regulatory Factor 1 (IRF1) binding to an Interferon-Stimulated Response Element (ISRE) (AID 2282948). As to conditions: HepG2 ISRE cis-reporter (Attagene), mRNA transcription readout; actives raise or lower the signal. In short, it runs like this: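 Signal reflects induction or loss of ISRE-linked reporter mRNA in transiently transfected HepG2 cells after a 24 h treatment, detected by fluorescent RT-PCR fragments on capillary electrophoresis and normalised to DMSO.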

Experiment [3] is described as follows: ATG_M_32_CIS: Attagene CIS-FACTORIAL HepG2 Assay for M32 Transcription Factor (Internal Marker) (AID 2282949).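 Further: background control marker of the multiplexed CIS panel rather than a real target.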 As to conditions: HepG2 Attagene cis-factorial M32 reporter, mRNA; actives raise or lower the signal. In short, it runs like this: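 HepG2 human liver cells transiently transfected with cis-promoter-driven multiple reporter transcription units, dosed 24 h. Reporter mRNA quantified by RT-PCR, FAM-labelled primer extension, HpaI digest and capillary electrophoresis; bidirectional fit versus DMSO baseline.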

Experiment [4] can be described thus: ATG_M_06_CIS: Attagene CIS-FACTORIAL HepG2 Assay for M06 Transcription Factor (Internal Marker) (AID 2282950). As to conditions: HepG2 Attagene CIS-FACTORIAL M06 internal marker reporter; actives raise or lower the signal. In outline:
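HepG2 liver cells, 24 h exposure. Reporter transcripts from transfected cis-element constructs quantified by RT-PCR/capillary electrophoresis fluorescence. Bidirectional curve fit against DMSO.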

In experiment [5] the target is Hypoxia-inducible factor 1-alpha (Homo sapiens) (UniProt Q16665). As to the kind of experiment: ATG_HIF1a_CIS: Attagene CIS-FACTORIAL HepG2 Assay for human Hypoxia Inducible Factor 1 (HIF1A) (AID 2282951). As to conditions: HepG2 Attagene cis-factorial HIF1a reporter transcription; actives raise or lower the signal. In outline: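 Dosed 24 h, transfected HepG2 cells yielded total RNA whose reporter transcripts were RT-PCR-amplified and sized by capillary electrophoresis using fluorescent labelling; DMSO defined baseline, with gain and loss of signal both fitted.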

Experiment [6] has as its target Hepatocyte nuclear factor 6 (Homo sapiens) (UniProt Q9UBC0). As to the kind of experiment: ATG_HNF6_CIS: Attagene CIS-FACTORIAL HepG2 Assay for human Hepatocyte Nuclear Factor 6 (HNF6) (AID 2282952). As to conditions: HepG2 Attagene cis-factorial HNF6 reporter transcription; actives raise or lower the signal. In short, it runs like this:
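Activity values derive from bidirectional fitting against DMSO of reporter mRNA levels, measured by capillary electrophoresis of labelled RT-PCR products from HepG2 cells exposed 24 h.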

Experiment [7] has as its target Heat shock factor protein 1 (Homo sapiens) (UniProt Q00613). As to the kind of experiment: ATG_HSE_CIS: Attagene CIS-FACTORIAL HepG2 Assay for human Heat Shock Transcription Factor 1 (HSE) (AID 2282953). As to conditions: HepG2 HSE cis-reporter, Attagene RNA transcription; actives raise or lower the signal. In short, it runs like this:
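Endogenous transcription factor activity captured via cis-promoter reporter units transfected into HepG2; treatment lasted 24 h. Fluorescence intensity of reporter fragments analysed with bidirectional curve fitting, DMSO baseline.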

A short description of experiment [8]: ATG_MRE_CIS: Attagene CIS-FACTORIAL HepG2 Assay for human Metal Responsive Element (MRE) (AID 2282954). As to conditions: HepG2 MRE cis-reporter transcription, Attagene multiplex; actives raise or lower the signal. In short, it runs like this: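 Measured here is mRNA induction from an MRE cis-element reporter in HepG2 after 24 h, quantified by fluorescence of labelled RT-PCR products on capillary electrophoresis; gain- and loss-of-signal fits use DMSO as baseline.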

A short description of experiment [9]: ATG_PBREM_CIS: Attagene CIS-FACTORIAL HepG2 Assay for human Phenobarbital-responsive Enhancer Module (PBREM) (AID 2282955). As to conditions: HepG2 PBREM cis-reporter, Attagene multiplexed transcription; actives raise or lower the signal. In outline: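 Transfected liver-derived HepG2 cells exposed 24 h; PBREM reporter transcript quantified via RT-PCR and capillary electrophoresis, with activity in either direction referenced to DMSO.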

Experiment [10] addresses Paired box protein Pax-6 (Homo sapiens) (UniProt P26367). As to the kind of experiment: ATG_Pax6_CIS: Attagene CIS-FACTORIAL HepG2 Assay for human Paired Box 6 (PAX6) (AID 2282956). As to conditions: HepG2 CIS-FACTORIAL PAX6 reporter transcription, RNA readout; actives raise or lower the signal. In short, it runs like this: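 Values derive from bidirectional curve fitting of reporter mRNA signal relative to DMSO. HepG2 cells bearing transfected cis-regulated MRTUs were exposed for 24 h; transcripts were read by RT-PCR and capillary electrophoresis.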

Experiment [11] in a line: ATG_PXRE_CIS: Attagene CIS-FACTORIAL HepG2 Assay for human Pregnane X Receptor Element (PXRE) (AID 2282957). As to conditions: HepG2 Attagene CIS-FACTORIAL PXRE reporter, mRNA; actives raise or lower the signal. In short, it runs like this:
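Fluorescent capillary electrophoresis of amplified reporter cDNA gave the signal, collected 24 h after dosing HepG2 cells that held transfected cis-element reporter constructs.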

Experiment [12] is described as follows: ATG_PPRE_CIS: Attagene CIS-FACTORIAL HepG2 Assay for human Peroxisome Proliferator-activated Response Element (PPRE) (AID 2282958). As to conditions: HepG2 PPRE cis-element reporter, Attagene transcription factor profiling; actives raise or lower the signal. In short, it runs like this: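 Measured endpoint: PPRE-controlled reporter mRNA, detected by RT-PCR and capillary electrophoresis fluorescence, from transiently transfected HepG2 cells 24 h after dosing. Curves fitted in both directions using DMSO baseline.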

Experiment [13] in a line: ATG_RORE_CIS: Attagene CIS-FACTORIAL HepG2 Assay for human RAR-related Orphan Receptor Element (RORE) (AID 2282959). As to conditions: HepG2 Attagene cis-factorial RORE reporter, mRNA; actives raise or lower the signal. In outline: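 Transiently transfected HepG2 reporter cells were treated 24 h. Reporter transcripts were detected by RT-PCR and capillary electrophoresis, with bidirectional fitting against DMSO.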

Experiment [14] in a line: ATG_Sox_CIS: Attagene CIS-FACTORIAL HepG2 Assay for human SRY-box transcription factor (SOX) (AID 2282960). As to conditions: HepG2 Attagene cis-factorial SOX reporter, mRNA; actives raise or lower the signal. In short, it runs like this: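 Gain- or loss-of-signal endpoint, fitted bidirectionally with DMSO as negative control. Based on reporter mRNA from transfected HepG2 cells harvested 24 h post-treatment and quantified via RT-PCR and capillary electrophoresis.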

The target of experiment [15] is Transcription factor Sp1 (Homo sapiens) (UniProt P08047). As to the kind of experiment: ATG_Sp1_CIS: Attagene CIS-FACTORIAL HepG2 Assay for human Specificity Protein 1 (Sp1) (AID 2282961). As to conditions: HepG2 Sp1 cis-reporter transcription, actives raise or lower the signal. In short, it runs like this:
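Endpoint reflects endogenous Sp1 transcriptional activity, not an exogenous fusion protein: HepG2 cells with transfected cis-regulated reporters, 24 h dosing, RT-PCR/capillary electrophoresis mRNA read-out, DMSO-normalised bidirectional fit.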

A short description of experiment [16]: ATG_SREBP_CIS: Attagene CIS-FACTORIAL HepG2 Assay for human Sterol Regulatory Element Binding (SREBP) (AID 2282962). As to conditions: HepG2 Attagene cis-factorial SREBP reporter, mRNA; actives raise or lower the signal. In outline: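 Values derive from bidirectional curve fitting with DMSO as baseline. The underlying measurement is reporter mRNA from cis-element-regulated units in transiently transfected HepG2, quantified by RT-PCR and capillary electrophoresis after 24 h exposure.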

For experiment [17], the target named is Signal transducer and activator of transcription 3 (Homo sapiens) (UniProt P40763). As to the kind of experiment: ATG_STAT3_CIS: Attagene CIS-FACTORIAL HepG2 Assay for human Signal Transducer and Activator of Transcription 3 (STAT3) (AID 2282963). As to conditions: HepG2, Attagene cis-factorial STAT3 reporter transcription; actives raise or lower the signal. In short, it runs like this:
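Fluorescence intensity of 6-FAM-labelled reporter fragments, separated by capillary electrophoresis after RT-PCR, gave the signal. Cells were HepG2 transfected with cis-element reporter units and treated 24 h; fitting was bidirectional relative to DMSO.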

A short description of experiment [18]: ATG_TA_CIS: Attagene CIS-FACTORIAL HepG2 Assay for human TA Basal Promoter (AID 2282964). As to conditions: HepG2 Attagene CIS-factorial TA basal promoter reporter; actives raise or lower the signal. In outline: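 Fluorescence from labelled RT-PCR reporter fragments, separated by capillary electrophoresis, gives the signal. Cells: HepG2 transiently carrying multiple reporter units, 24 h chemical dosing. Gain or loss relative to DMSO.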

The nature of experiment [19]: ATG_TCF_b_cat_CIS: Attagene CIS-FACTORIAL HepG2 Assay for human T-Cell-Factor with beta-catenin (TCF/b-cat) (AID 2282965). As to conditions: HepG2 TCF/beta-catenin cis-reporter transcription, actives raise or lower the signal. In short, it runs like this:
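HepG2 cells transiently transfected with cis-promoter-driven multiplexed reporter units; reporter mRNA measured 24 h after dosing by RT-PCR, FAM labelling, HpaI digestion and capillary electrophoresis. Bidirectional fitting relative to DMSO baseline.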

Active and inactive are the calls of the source. How the source made its calls: active means hit-call score of the fitted dose curve at least 0.9, where 1 is the maximum; inactive means score below 0.9.

Chain of Heat shock factor protein 1 (Homo sapiens) (Q00613 whole entry, looked up, the tested form may be a part): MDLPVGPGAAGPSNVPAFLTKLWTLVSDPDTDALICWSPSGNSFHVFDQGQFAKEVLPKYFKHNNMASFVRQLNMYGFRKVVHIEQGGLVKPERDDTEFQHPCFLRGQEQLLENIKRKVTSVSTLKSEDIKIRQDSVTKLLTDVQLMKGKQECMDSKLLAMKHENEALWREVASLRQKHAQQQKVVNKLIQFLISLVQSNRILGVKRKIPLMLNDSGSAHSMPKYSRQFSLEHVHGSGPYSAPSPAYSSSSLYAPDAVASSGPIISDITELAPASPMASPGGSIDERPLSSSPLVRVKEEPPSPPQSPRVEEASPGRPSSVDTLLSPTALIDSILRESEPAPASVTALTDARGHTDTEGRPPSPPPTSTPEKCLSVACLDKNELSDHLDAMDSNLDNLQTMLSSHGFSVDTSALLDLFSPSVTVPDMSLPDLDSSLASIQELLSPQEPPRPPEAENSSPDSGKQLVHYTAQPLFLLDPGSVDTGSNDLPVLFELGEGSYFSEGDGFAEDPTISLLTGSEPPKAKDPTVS
Chain of Signal transducer and activator of transcription 3 (Homo sapiens) (P40763 whole entry, looked up, the tested form may be a part): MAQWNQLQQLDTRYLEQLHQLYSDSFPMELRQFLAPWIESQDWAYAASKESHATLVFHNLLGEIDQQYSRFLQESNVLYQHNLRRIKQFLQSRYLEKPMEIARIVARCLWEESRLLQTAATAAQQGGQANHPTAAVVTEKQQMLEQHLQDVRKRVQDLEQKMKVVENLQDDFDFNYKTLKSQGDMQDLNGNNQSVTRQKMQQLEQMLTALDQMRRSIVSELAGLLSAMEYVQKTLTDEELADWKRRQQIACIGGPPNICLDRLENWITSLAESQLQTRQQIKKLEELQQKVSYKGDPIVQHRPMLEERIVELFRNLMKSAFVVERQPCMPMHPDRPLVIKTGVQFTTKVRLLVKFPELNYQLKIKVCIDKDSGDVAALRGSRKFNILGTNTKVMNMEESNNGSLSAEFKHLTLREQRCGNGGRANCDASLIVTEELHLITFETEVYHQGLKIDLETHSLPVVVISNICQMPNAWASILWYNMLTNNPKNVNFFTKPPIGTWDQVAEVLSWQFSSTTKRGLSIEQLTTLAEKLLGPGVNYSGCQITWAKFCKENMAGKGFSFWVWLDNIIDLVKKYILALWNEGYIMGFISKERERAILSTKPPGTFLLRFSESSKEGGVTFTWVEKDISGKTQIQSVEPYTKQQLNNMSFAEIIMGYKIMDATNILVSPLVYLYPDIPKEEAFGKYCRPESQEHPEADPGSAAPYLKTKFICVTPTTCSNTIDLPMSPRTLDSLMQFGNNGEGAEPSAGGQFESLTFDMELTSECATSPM
Chain of Paired box protein Pax-6 (Homo sapiens) (P26367 whole entry, looked up): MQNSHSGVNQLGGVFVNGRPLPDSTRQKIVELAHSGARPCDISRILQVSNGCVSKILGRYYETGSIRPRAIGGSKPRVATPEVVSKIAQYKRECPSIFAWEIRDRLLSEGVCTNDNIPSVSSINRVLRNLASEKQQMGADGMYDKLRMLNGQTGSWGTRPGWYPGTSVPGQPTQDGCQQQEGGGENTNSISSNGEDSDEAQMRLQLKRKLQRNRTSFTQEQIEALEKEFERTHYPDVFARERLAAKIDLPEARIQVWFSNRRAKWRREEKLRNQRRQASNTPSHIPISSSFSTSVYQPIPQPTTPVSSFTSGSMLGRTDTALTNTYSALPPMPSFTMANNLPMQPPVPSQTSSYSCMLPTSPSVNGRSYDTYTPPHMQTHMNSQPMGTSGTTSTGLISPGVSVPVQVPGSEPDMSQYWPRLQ
Chain of Transcription factor Sp1 (Homo sapiens) (P08047 whole entry, looked up, the tested form may be a part): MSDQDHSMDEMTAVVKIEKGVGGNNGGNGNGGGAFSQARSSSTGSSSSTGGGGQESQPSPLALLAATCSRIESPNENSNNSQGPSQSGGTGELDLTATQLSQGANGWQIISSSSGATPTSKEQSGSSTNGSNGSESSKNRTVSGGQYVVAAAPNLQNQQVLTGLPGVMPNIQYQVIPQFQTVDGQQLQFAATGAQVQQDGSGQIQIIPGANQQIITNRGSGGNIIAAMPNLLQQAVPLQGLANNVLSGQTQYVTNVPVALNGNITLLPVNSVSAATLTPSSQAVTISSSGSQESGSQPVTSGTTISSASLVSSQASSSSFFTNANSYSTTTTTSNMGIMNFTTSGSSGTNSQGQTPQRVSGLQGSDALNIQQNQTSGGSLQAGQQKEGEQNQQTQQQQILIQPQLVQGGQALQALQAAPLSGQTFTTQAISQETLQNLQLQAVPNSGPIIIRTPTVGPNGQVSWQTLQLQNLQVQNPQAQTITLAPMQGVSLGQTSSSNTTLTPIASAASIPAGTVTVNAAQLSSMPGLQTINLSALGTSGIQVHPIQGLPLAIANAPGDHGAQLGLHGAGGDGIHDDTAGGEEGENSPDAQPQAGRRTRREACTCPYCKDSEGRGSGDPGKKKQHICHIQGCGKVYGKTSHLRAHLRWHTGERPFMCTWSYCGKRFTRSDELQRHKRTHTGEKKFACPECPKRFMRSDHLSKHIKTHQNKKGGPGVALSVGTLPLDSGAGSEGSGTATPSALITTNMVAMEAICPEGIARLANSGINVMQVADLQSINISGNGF
Chain of Hypoxia-inducible factor 1-alpha (Homo sapiens) (Q16665 whole entry, looked up): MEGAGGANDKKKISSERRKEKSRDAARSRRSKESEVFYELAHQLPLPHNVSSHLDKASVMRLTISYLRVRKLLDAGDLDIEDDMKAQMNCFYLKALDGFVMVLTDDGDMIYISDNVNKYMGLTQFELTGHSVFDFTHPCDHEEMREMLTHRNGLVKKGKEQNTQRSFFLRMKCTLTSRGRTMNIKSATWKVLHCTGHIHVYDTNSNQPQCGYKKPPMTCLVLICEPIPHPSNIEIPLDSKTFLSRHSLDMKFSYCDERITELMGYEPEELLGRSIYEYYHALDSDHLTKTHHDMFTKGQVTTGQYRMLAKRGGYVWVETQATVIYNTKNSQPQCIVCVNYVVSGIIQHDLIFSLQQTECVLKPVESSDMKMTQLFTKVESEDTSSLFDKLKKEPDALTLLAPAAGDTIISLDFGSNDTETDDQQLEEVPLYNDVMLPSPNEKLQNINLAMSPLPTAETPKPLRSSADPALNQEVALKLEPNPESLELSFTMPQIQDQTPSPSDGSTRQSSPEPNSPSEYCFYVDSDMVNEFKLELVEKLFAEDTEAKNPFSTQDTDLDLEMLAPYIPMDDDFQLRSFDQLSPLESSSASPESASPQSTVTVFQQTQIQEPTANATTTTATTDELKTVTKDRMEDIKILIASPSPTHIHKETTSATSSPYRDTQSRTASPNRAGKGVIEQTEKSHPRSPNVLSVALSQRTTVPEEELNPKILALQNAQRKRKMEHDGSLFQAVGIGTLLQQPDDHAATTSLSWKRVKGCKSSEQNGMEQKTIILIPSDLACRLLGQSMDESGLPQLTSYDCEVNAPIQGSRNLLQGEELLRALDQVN
Chain of Hepatocyte nuclear factor 6 (Homo sapiens) (Q9UBC0 whole entry, looked up): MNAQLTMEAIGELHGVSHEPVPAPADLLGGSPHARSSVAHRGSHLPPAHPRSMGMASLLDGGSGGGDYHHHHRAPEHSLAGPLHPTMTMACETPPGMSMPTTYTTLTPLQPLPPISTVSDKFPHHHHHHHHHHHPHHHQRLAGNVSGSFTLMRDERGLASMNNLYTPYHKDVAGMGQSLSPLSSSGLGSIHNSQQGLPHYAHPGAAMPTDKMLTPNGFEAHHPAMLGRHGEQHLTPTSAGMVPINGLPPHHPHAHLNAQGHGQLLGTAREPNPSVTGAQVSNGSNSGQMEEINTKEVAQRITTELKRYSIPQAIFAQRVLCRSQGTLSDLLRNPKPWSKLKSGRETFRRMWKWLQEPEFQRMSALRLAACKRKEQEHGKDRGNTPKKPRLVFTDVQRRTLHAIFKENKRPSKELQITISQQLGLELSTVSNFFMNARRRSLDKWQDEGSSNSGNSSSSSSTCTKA

Broadly, the AC50 is the midpoint of the concentration-response curve, whichever way the signal moves. As to `O=C1OC[C@H](Cc2cccc(O)c2)[C@H]1Cc1cccc(O)c1`, the call in [1], in [2], in experiment [3], in experiment [4], in experiment [5] and in experiment [6] was inactive. Also, the result in experiment [7], in [8], in [10], in experiment [12], in experiment [13] and in [14] was inactive. Also, the molecule was called inactive in experiment [15], in experiment [16], in experiment [17], in [18] and in experiment [19]. Besides, the AC50 was 33.5 µM (active) in experiment [9] and 5.12 µM (active) in [11].
In the case of `CN(C)c1cccc(O)c1`, the call in experiment [1], in experiment [2], in experiment [3], in experiment [4], in [5] and in [6] was inactive. Further, the molecule was called inactive in experiment [7], in experiment [8], in [9], in experiment [10], in experiment [12] and in experiment [14]. The result in experiment [15], in experiment [16], in experiment [17], in experiment [18] and in experiment [19] was inactive. Further, the AC50 in experiment [11] is 6.77 µM (active).
With `CN(C)C(=O)Nc1ccc(Oc2ccc(Cl)cc2)cc1`, the molecule was classed as inactive in [1], in [2], in [3], in experiment [4], in experiment [5] and in experiment [6]. Also, the result in experiment [8], in [9], in experiment [10], in [13], in [14] and in experiment [15] was inactive. Besides, the call in experiment [16], in experiment [17] and in [18] was inactive. Besides, the AC50 is 181 µM (active) in [7] and 26.7 µM (active) in experiment [11].
Regarding `O=CCc1ccccc1`, the outcome in [1], in experiment [2], in [3], in experiment [4], in experiment [5] and in experiment [6] was inactive. Besides, the molecule was called inactive in experiment [7], in experiment [8], in [9], in experiment [10], in experiment [13] and in experiment [14]. Moreover, the molecule was called inactive in experiment [15], in experiment [16], in experiment [17] and in experiment [18]. The AC50 in experiment [11] is 9.42 µM (active).
Regarding `C=CCCCCCCCCCC`, the result in [1], in experiment [2], in experiment [3], in [4], in experiment [5] and in experiment [6] was inactive. Besides, the result in experiment [7], in experiment [8], in [9], in experiment [10], in experiment [11] and in experiment [12] was inactive. The call in experiment [13], in experiment [14], in experiment [15], in experiment [16], in experiment [17] and in experiment [18] was inactive. Moreover, the molecule was classed as inactive in experiment [19].
Turning to `ON=C1CCCCC1`, the molecule was classed as inactive in experiment [1], in [2], in [3], in [4], in [5] and in experiment [6]. Besides, the result in experiment [7], in experiment [8], in experiment [9], in experiment [10], in experiment [11] and in [12] was inactive. In addition, the call in [13], in experiment [14], in [16], in experiment [17], in experiment [18] and in experiment [19] was inactive.
For the molecule `O=C(c1ccccc1)C(O)c1ccccc1` (stereo unspecified), the call in [1], in experiment [2], in experiment [3], in [4], in [5] and in experiment [6] was inactive. Also, the molecule was classed as inactive in [7], in experiment [8], in [9], in [10], in [12] and in experiment [13]. Moreover, the molecule was classed as inactive in experiment [14], in experiment [15], in experiment [16], in experiment [17] and in experiment [19]. The AC50 in experiment [11] is 57 µM (active).
